# PfG6PD inh: PfG6PD enzyme inhibitors, primary screen, biochemical, fluorescence intensity, uHTS | glucose-6-phosphate dehydrogenase-6-phosphogluconolactonase (Plasmodium falciparum 3D7) | 350,000 compounds, 0.78% hits | PfGluPho enzyme, NADPH resazurin-diaphorase fluorescence | inhibition, % at 20 µM;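 active means inhibition reaching at least a set limit at 20 µM in the primary screen, cut at about 59% in these data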;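 further: 0% = DMSO wells with substrate and 100% = DMSO wells lacking glucose-6-phosphate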
# H9c2 protect: cardioprotection against H2O2-induced cell death, primary screen, uHTS, H9c2 cells, ATPLite luminescence; H9c2 cardiomyocytes, H2O2 injury protection, 2 h; protection from H2O2 cell death, % at 20 µM; 360,000 compounds, 0.63% hits; AID 588492, 2011;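 active means compounds giving at least 50% protection of heart cells from peroxide-induced death in the single-dose screen, raw or plate-pattern-corrected value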;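 further: 0% = DMSO wells with peroxide and 100% = DMSO wells without peroxide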
# aDG glyco up: activators of alpha-DG glycosylation, primary screen, uHTS, Pro5-aDG cells, AlphaScreen. AID 624168, 2012. 360,000 compounds, 0.22% hits. alpha-DG glycosylation AlphaScreen (IIH6); 0% Pro5, 100% B10-LARGE cell signal. activation, % at 10 µM;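 active means activation of at least 8% versus controls, or a plate z-score of at least 8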;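 further: Pro5 are CHO cells carrying HIG-tagged alpha-DG that lacks glycosylation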
# CRFR2-BP antag: antagonists of CRF-BP/CRF-R2 complex, primary screen, cell-based, HEK293, calcium dye fluorescence, uHTS; CRF-induced calcium fluorescence; inhibition, % at 11.8 µM; 350,000 compounds, 0.59% hits; AID 588475, 2011;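 active means inhibition of the ligand-induced calcium signal above about 50% at the single tested concentration, limit read from the data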
# FAS TE block: FAS thioesterase domain inhibitors, primary screen, biochemical, fluorescence intensity, uHTS; Fatty acid synthase (Homo sapiens), P49327; recombinant FAS-TE, OMFH fluorogenic substrate, fluorescence endpoint; inhibition, % at 15 µM; 360,000 compounds, 0.67% hits; AID 602261, 2012;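 active means compounds whose normalised, plate-corrected inhibition of enzyme fluorescence in the single-dose primary screen is 50% or more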;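 further: 0% = DMSO with enzyme and 100% = substrate without enzyme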
# CRFBP-R2 agonist: agonists of CRF-BP/CRF-R2 complex, primary screen, cell-based, HEK293, calcium dye fluorescence, uHTS. CRF-binding protein / CRF receptor 2 complex (human). calcium dye fluorescence (FLIPR); percent of saturating CRF peptide response. activation, % at 13.2 µM. 350,000 compounds, 0.46% hits. AID 588473, 2011;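 active means activation of at least 50%, plus an integration ratio under a set limit after plate pattern correction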;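 further: plate controls were neutral control wells without compound for no effect and CRF at EC100 for full effect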
# aDG conf: alpha-DG glycosylation enhancers, retest, confirmation, single concentration, Pro5-aDG cells; shares compounds with aDG glyco up; IIH6 AlphaLISA; scaled to LARGE-overexpressing B10 cells as 100%; activation, % at 10 µM (by protocol); 600 compounds, 17% hits; AID 651671, 2012;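 active means activation of at least 7% in one or more replicates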;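 further: cells exposed to compound for two days before detection; 0% = DMSO-treated Pro5 cells and 100% = DMSO-treated B10-LARGE cells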
# * marks the source's active call; other numbers are inactive results; · = no result given. This is a sample that favours compounds with a hit; in the whole collection about 3.2% have one here.
SMILES,PfG6PD inh,H9c2 protect,aDG glyco up,CRFR2-BP antag,FAS TE block,CRFBP-R2 agonist,aDG conf
Cc1ccc(C)c(N2CCN(CCCNC(=O)Cn3cccc3C(=O)c3ccccc3)CC2)c1,3,-3,10*,-39,5,1,3
COc1ccccc1/C=C(/C(=O)OCC(=O)Nc1cc(C)ccc1C)c1ccccc1,·,-6,1,·,18,·,·
Cc1cccc2nc(-c3cccc(NC(=O)c4ccc(Cl)cc4)c3)cn12,29,1,6.5*,-13,16,-1,1
O=C(OCc1ccccc1)N1CCC2CC1c1cc(N3CCCCC3)ccc12 (stereo unspecified),-5,-18,5.9*,32,17,-1,-1
CC(=O)c1c(C)[nH]c(C(=O)OCc2ccc(Br)cc2)c1C,10,-15,9.0*,-30,28,-1,0
N#CC1(NC(=O)COC(=O)CN2C(=O)c3ccccc3C2=O)CCCCC1,10,4,0,4,-7,0,·
COc1ccccc1NC(=O)Nc1nc(C(N)Cc2ccccc2)cs1 (stereo unspecified),·,4,7.4*,·,-8,·,6.9*
Cn1c(=O)c2ncn(CC(=O)Nc3ccc(N4CCOCC4)cc3)c2n(C)c1=O,8,-1,0,10,-7,2,·
CC(C)Cn1c(N)c(C(=O)COC(=O)c2ccc(Br)cc2)c(=O)n(C)c1=O,10,-15,3.4*,1,27,4,1.2*
Nc1nc(Cl)cc(N2CCC(c3cc(-c4ccc(Cl)cc4Cl)n[nH]3)CC2)n1,24,-17,11*,-13,21,2,1
COCCNC(=O)C(c1ccc(O)cc1)N(Cc1ccccc1)C(=O)CCC(=O)Nc1nccs1 (stereo unspecified),6,1,0,-5,-3,1,·
CCOC(=O)N1CCN(S(=O)(=O)c2ccc(C(=O)Nc3sc4c(c3C(N)=O)CCN(CC)C4)cc2)CC1,-1,3,86*,-6,0,2,0
CC(C)(C)c1ccc(C(=O)Nc2ccc(C(=O)NCc3cccnc3)cc2)cc1,14,-6,2.3*,-8,2,0,4.5*
COc1ccc(CCNC(=O)CCc2cc(OC)c(OC)c(OC)c2)cc1OC,-2,3,0,7,-3,0,·
CC(C)(C)c1ccc(-c2cc(N)n[nH]2)cc1,5,-15,9.7*,-30,-7,3,0
C(=N\c1nc2ccccc2n1CCN1CCCCC1)/c1ccc2c(c1)OCO2,-7,6,7.8*,5,-4,1,2
CS(=O)(=O)c1ccc(Nc2nc(C(N)Cc3ccc(Cl)cc3)cs2)cc1 (stereo unspecified),·,-7,24*,·,-4,·,11*
CC1CCN(C(=O)CSc2nc3ccccc3c(=O)[nH]2)CC1,4,44,0,17,-7,-3,·
Cc1cc2c(cc1C)C(=O)C(Br)=C(N)C2=O,36,-14,6.1*,-6,1,-8,-1
Cc1nc(N)[nH]c(=O)c1CCCNS(=O)(=O)c1ccc([N+](=O)[O-])cc1,7,5,0,1,3,1,·
Cc1ccc(N2CCN(S(=O)(=O)c3nnc(NC(=O)c4ccccc4)s3)CC2)cc1,14,-24,0,26,2,1,·
O=C(c1cccs1)N(c1ccc(Br)cc1)C1C=CS(=O)(=O)C1 (stereo unspecified),-20,-2,0,15,-10,0,·
O=C(NCc1cccnc1)c1ccc(COc2ccc(Cl)cc2Cl)o1,-19,-11,1,-14,-3,5,·
NC(=S)N/N=C/c1coc2c(ccc3ccccc32)c1=O,1,-4,9.0*,17,1,-2,0
CCCCN1CCc2c1nc1ccc(Br)cc1c2N,33,-19,3.6*,6,4,0,7.8*

# Screening data: PubChem BioAssay, Sanford-Burnham Center for Chemical Genomics
